Laboratory results from PubChem BioAssay AID2535 (National Center for Advancing Translational Sciences (NCATS), 2010).
The source made the active and inactive calls. The call rests on the fitted dose curve; in most records, active means well fitted curve in the direction sought with a large enough effect; inconclusive means small, poorly fitted or top-dose-only effect, or effect the other way, or another doubt; inactive means no such curve, though single readings can be large or run the other way.

These compounds were tested against Pyruvate kinase PKLR (Homo sapiens) (UniProt P30613) (assay: Secondary Concentration-Response Assay for Activators of Human Liver Pyruvate Kinase: for Probe SAR). Details: purified hPK-L, ATP production, Kinase-Glo luminescence; series mostly up to 58.3 µM.
Source text: NIH Chemical Genomics Center [NCGC]
Matthew G. Vander Heiden, M.D., Ph.D. [Harvard Medical School, 77 Avenue Louis Pasteur, Boston, MA 02115]
Human pyruvate kinase liver (hPK-L) enzyme was supplied as a highly purified (>95% pure) preparation from Harvard Medical School and assayed for its ability to generate ATP from ADP using phosphoenolpyruvate (PEP) as a substrate. ATP generation was detected in a coupled reaction by luciferase-mediated luminescence, an ATP-dependent process. Pyruvate kinase substrates, PEP and ADP, were present in the assay at Km and approximately 10-fold below Km respectively. The enzyme was assayed at an intermediate level of activity to screen for both inhibitors and activators.
NCGC Assay Protocol Summary for L-isoform:
Three uL of substrate mix (at r.t.) in assay buffer (50 mM Imidazole pH7.2, 50 mM KCl, 7 mM MgCl2, 0.01% Tween 20, 0.05% BSA) was dispensed into white solid bottom 1,536 well microtiter plates so that the final concentrations of substrates in the assay were 0.1 mM ADP and 0.5 mM PEP. 23 nL of compound were delivered by a pin tool and 1 uL of enzyme mix (final concentration of 0.1 nM) in assay buffer (4 degree Celsius) was added. Plates were incubated at room temperature for 1 hour. Two uL of detection mix (Kinase-Glo, Promega; at 4 degree Celsius protected from light) was added and luminescence read by a ViewLux (Perkin Elmer) at 1 second exposure/plate. Data were normalized to the uninhibited (row 31). Additionally, a no enzyme and 5-fold enzyme control was dispensed in row 32, split equally between the two conditions.

Pyruvate kinase PKLR (Homo sapiens), sequence (P30613 whole entry, looked up): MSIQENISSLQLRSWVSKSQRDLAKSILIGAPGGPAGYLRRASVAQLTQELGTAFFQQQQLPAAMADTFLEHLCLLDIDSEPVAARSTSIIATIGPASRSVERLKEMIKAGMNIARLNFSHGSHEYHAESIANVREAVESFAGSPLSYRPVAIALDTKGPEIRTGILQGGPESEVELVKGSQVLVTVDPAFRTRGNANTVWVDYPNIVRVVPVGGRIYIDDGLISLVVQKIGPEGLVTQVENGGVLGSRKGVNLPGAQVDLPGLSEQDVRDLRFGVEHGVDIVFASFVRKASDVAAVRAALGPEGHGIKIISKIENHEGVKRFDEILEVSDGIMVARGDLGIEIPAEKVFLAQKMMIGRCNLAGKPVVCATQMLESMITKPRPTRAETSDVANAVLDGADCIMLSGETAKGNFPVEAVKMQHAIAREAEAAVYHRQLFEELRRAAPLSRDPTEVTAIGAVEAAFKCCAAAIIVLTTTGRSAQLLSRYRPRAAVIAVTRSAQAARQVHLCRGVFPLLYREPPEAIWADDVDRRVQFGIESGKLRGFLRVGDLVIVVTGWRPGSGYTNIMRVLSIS

outcome, inactive:
O=S1(=O)N=C(Oc2ccccc2)c2ccccc21
CC(=O)Nc1cccc(S(=O)(=O)Nc2ccc(C)c(C)c2)c1
Cc1ccc(NS(=O)(=O)c2ccc3ccccc3c2)cc1C
Cc1c(Cl)cccc1NS(=O)(=O)c1cc2c(cc1Cl)CCC(=O)N2
Cc1ccc2nc(-c3ccc(C)o3)c(Nc3ccc4c(c3)OCO4)n2c1
Cc1ccc(NS(=O)(=O)c2ccc3c(c2)CCC(=O)N3)cc1F
COc1cc(N2C(=O)c3ccccc3C2=O)c2ncccc2c1
Cc1ccc(NS(=O)(=O)c2cc3c(cc2Br)NC(=O)CO3)cc1C
Cc1ccc(NS(=O)(=O)c2ccc3c(c2)CCC(=O)N3)cc1Cl
O=C1c2ccccc2C(=O)N1c1ccc(Cl)cc1
Cc1ccc2nc(-c3cccs3)c(Nc3ccccc3)n2c1
O=C1c2ccccc2C(=O)N1c1cccc(O)c1
O=C1c2ccccc2C(=O)N1c1cccc(=O)[nH]1
Cc1ccn2c(NCc3ccco3)c(-c3ccccc3)nc2c1
O=C1CCc2cc(S(=O)(=O)Nc3ccc(F)c(Cl)c3)ccc2N1
Fc1ccccc1-c1ccc(-c2nc3ccc(Cl)cn3c2Nc2ccc(Cl)cc2)o1
Nc1cc(S(=O)(=O)N2CCN(S(=O)(=O)c3ccc4c(c3)OCCO4)CC2)ccn1
Cc1cc(N2C(=O)c3ccccc3C2=O)no1
N#Cc1ccc(NS(=O)(=O)c2ccc3c(c2)CCC(=O)N3)cc1
Cc1ccc(NS(=O)(=O)c2ccc3c(c2)CCN(C(=O)C(F)(F)F)C3)cc1C
COc1cccc(NS(=O)(=O)c2ccc3c(c2)CCC(=O)N3)c1
CC(=O)N1c2ccc(S(=O)(=O)Nc3ccc(C)c(C)c3)cc2CC1C (stereo not given)
O=C1CCc2cc(S(=O)(=O)Nc3ccc(Cl)c(Cl)c3)ccc2N1
N#Cc1cccc(NS(=O)(=O)c2ccc3c(c2)CCC(=O)N3)c1
O=C1NS(=O)(=O)c2ccccc21
O=C1c2ccccc2C(=O)N1c1nccs1
Cc1ccc(NS(=O)(=O)c2cc3c(cc2C)OCC(=O)N3)cc1C
CCNc1cccc(S(=O)(=O)N2CCCN(S(=O)(=O)c3ccc4c(c3)OCCO4)CC2)c1
O=C1CCc2cc(S(=O)(=O)Nc3cccc(Br)c3)ccc2N1
Cc1ccc(NS(=O)(=O)c2cc3c(cc2-c2ccco2)NC(=O)CO3)cc1C
O=C1c2ccccc2C(=O)N1c1cccc(Cl)c1
O=S1(=O)N=C(Oc2ccccc2Cl)c2ccccc21
Cc1ccc(NS(=O)(=O)c2cccc(C(=O)O)c2)cc1C
Cc1ccc(NS(=O)(=O)c2cc3c(cc2Cl)NC(=O)CO3)cc1C
Cc1ccc(NS(=O)(=O)c2ccc(Cl)cc2)cc1C
Cc1ccccc1OC1=NS(=O)(=O)c2ccccc21
CNc1cc2c(cc1S(=O)(=O)Nc1ccc(C)c(C)c1)CCC(=O)N2
Cc1ccc(NS(=O)(=O)c2cc3c(cc2N2CCC2)NC(=O)CC3)cc1C
O=C1c2ccccc2C(=O)N1c1cncc2ccccc12
O=C1c2ccccc2C(=O)N1c1ccc2ncccc2c1
